BAZ2B block – blocks human BAZ2B; Q9UIF8; AlphaScreen BAZ2B-H3K14Ac peptide displacement; Potency, µM (top dose mostly 114 µM), for inactives: at the highest dose activity change, negative = inhibition, most hits filed as inhibitors; 360,000 tested, 4.4% active; AID 504333; also: potency is read from the fitted curve at half-maximal effect; % is scaled to controls: 0 for no effect and ±100 for the full control effect; nearly all actives have a fitted effect of over 60% in size
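Inhibition is scored as reduced AlphaScreen emission. The BAZ2B/b-H3(5-23)K14Ac complex (50 nM each) in PBS pH 7.4, 0.01% Tween-20 meets compound (up to 110 uM) for 30 min at RT before bead addition.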
KAT2A inh – inhibitors of human GCN5L2 histone acetyltransferase; Q92830; Potency, µM (titrated, usually from 58.9 µM), inactives show at the highest dose activity change, negative = inhibition, usual class: inhibitors; GCN5L2 HAT assay, ThioGlo1 CoA-SH fluorescence; AID 504327; 390,000 tested, 0.21% active; also: potency is read from the fitted curve at half-maximal effect; % is scaled to controls: 0 for no effect and ±100 for the full control effect
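Enzyme at 20nM final was mixed with library compounds for 15 min at room temperature. Peptide H3(1-25) at 75uM, acetyl-CoA at 70uM and ThioGlo1 at 50uM were then added. Plates were read immediately and after 20 min (Ex340nm/Em540nm).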
PLK1 PBD inh – inhibitors of human PLK1 polo-box domain binding; Plk1 PBD binding of FITC phosphopeptide, fluorescence polarization; AID 720504; 360,000 tested, 2.8% active; Potency, µM, for the others: max response, negative = inhibition, usual class: inhibitors; also: potency is read from the fitted curve at half-maximal effect; series mostly up to about 57 µM; % is scaled to controls: 0 for no effect and ±100 for the full control effect; nearly all actives have a fitted effect of over 65% in size
HP1b binding inh – HP1-beta chromodomain-methylated histone interaction inhibition; AlphaScreen HP1-beta / biotin-H3K9me3 peptide binding; Potency, µM (series often up to 114 µM), inactives show at the top dose activity change, negative = inhibition, most hits filed as inhibitors; 390,000 tested, 0.56% active; also: potency is read from the fitted curve at half-maximal effect; nearly all actives have a fitted effect of over 70% in size
Target sequence (P83916 whole entry, looked up): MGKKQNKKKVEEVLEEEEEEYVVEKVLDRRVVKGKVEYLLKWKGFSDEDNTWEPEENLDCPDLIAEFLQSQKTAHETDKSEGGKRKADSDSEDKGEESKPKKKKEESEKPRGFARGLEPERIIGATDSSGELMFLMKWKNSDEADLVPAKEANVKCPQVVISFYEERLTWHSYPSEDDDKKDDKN
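HP1-beta protein (50 nM final) preincubated 30 min at room temperature with biotinylated H3(1-18)K9me3 peptide (50 nM) in PBS pH 7.4, 0.01% Tween-20, then compound added for 30 min. AlphaScreen streptavidin donor/nickel chelate acceptor beads (10 ug/mL final), 30 min dark, luminescence read.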
JMJD2A Tudor inh – JMJD2A Tudor domain (human) inhibition | 390,000 tested, 4.4% active | AlphaScreen JMJD2A-Tudor / H3K4me3 peptide binding | Potency, µM (titrated, usually from 114 µM), inactives show at the highest dose activity change, negative = inhibition, actives largely listed as inhibitors | O75164; also: potency is read from the fitted curve at half-maximal effect; % is scaled to controls: 0 for no effect and ±100 for the full control effect; nearly all actives have a fitted effect of over 50% in size
PI5P4K alpha inh – blocks human PI5P4K alpha kinase activity; 330,000 tested, 1.2% active; PI5P4Kalpha enzyme, ADP-Glo luminescence, 60 min; stronger effect = lower value; AID 652105; max response, %; P48426; active = max response of -50% or lower; inconclusive = between -30% and -50%; inactive = -30% or higher; also: value at the top dose of about 77 µM; % is scaled to controls: 0 for no effect and ±100 for the full control effect
Target sequence (P48426 whole entry, looked up): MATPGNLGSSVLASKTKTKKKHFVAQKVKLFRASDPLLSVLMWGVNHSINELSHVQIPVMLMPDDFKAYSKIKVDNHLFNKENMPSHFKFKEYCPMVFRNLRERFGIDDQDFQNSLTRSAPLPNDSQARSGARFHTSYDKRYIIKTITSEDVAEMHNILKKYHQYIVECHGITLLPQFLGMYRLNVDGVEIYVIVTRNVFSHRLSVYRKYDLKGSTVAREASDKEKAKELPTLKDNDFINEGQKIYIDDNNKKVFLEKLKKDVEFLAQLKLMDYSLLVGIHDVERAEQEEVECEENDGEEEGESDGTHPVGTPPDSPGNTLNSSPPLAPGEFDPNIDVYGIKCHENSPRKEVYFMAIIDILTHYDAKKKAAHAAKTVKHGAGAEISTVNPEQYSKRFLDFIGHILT
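Single end-point luminescence (ADP-Glo) quantified ADP from PI5P4Kalpha turnover; ATP 5 microM final, 1 h at RT, 0.1% CHAPS and 0.28 mM EGTA in HEPES pH 7.4.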
Active calls of the source: *; ? = inconclusive; nt = not tested or not shown; ! = not confirmed by another sample; [ ] = another dose, or the depositor's remark. Only some compounds are listed: those with a hit (about 7% of all), similar ones and a draw of the others. Unless noted, calls follow the shape of the dose curve; as a rule, active = well fitted curve in the direction sought with a large enough effect; inconclusive = small, poorly fitted or top-dose-only effect, or another doubt; inactive = no such curve, though single readings can be large; an effect the other way counts as inactive or inconclusive.

SMILES	BAZ2B block	KAT2A inh	PLK1 PBD inh	HP1b binding inh	JMJD2A Tudor inh	PI5P4K alpha inh
C/C(=N\Nc1nc(-c2ccccc2)cs1)c1cccs1	40µM*	-14%	-23%	-31%	?	-19
CN(CC(=O)Nc1cccc(F)c1)C(=O)Cn1c(=O)cnc2ccccc21	-2%	-11%	3%	22%	-11%	0
CCC1NC(C(=O)O)Cc2c1[nH]c1ccccc21 (centres undefined)	-12%	-19%	-19%	-14%	-14%	-20
COc1cccc(C2=Nn3c(nnc3-c3ccccc3OC)SC2)c1	nt	nt	nt	nt	79µM*	nt
Cn1cccc1/C=C1\SC(=S)N(Nc2ccccc2)C1=O	20µM*	-6%	9%	?	?	0
Cc1cccc(-n2cc[nH]c2=S)c1	-1%	-1%	-19%	11%	5.6µM*	-10
CC(=O)N1CCCc2cc(S(=O)(=O)N3CCC(C(=O)NC4CCC(C)CC4)CC3)ccc21 (centres undefined)	4%	-9%	nt	8%[57 µM]	-12%	nt
COC(=O)c1ccc(NC(=O)Cc2ccccc2)cc1	13%	-2%	0%	61%	-6%	1
NS(=O)(=O)c1ccc(NC(=S)NCc2ccc(F)cc2)cc1	-37%	-1%	21µM*	-17%	-13%	0
O=C(NN1C(=O)/C(=C/C=C/c2ccccc2)SC1=S)c1ccncc1	-33%	-10%	?	-16%	-35%	-24
CCOC(=O)C1=NN(c2ccccc2)C(=O)/C1=C\c1ccc(N(C)C)cc1	10µM*	-22%	1.9µM*	5.6µM*	8.9µM*	1
CCc1cc2c(-c3ccccc3)cc(=O)oc2cc1OC(C)C(=O)O (centres undefined)	0%	-15%	-8%	31%	6%	-5
COCCn1c(SCC(=O)Nc2cccnc2Cl)nc2ccccc2c1=O	-1%	-5%	-21%	18%	-6%	6
CC(CC(F)(F)F)N1CCC(n2nccc2NC(=O)CCOc2ccccc2)CC1 (centres undefined)	-11%	-8%	-3%	47%	-1%	9
CC12CCC3C(CC3(C)C)C(C)(CCC1=O)O2 (centres undefined)	nt	0%	nt	nt	nt	nt
O=C(CSc1ccc(Br)cc1)NC1CCS(=O)(=O)C1 (centres undefined)	11%	-3%	17µM*	20%	1%	0
CCOc1ccccc1NC(=O)C(C)N1C(=O)c2ccccc2S1(=O)=O (centres undefined)	6%	-1%	-3%	16%	-8%	2
CCn1c(Cl)c(C=O)s/c1=N\S(=O)(=O)c1ccccc1	17%	-11%	12µM*	-5%	-24%[11.4 µM]	-11
C=C(C)c1cccc(C(C)(C)NC(=O)N2CCN(C(=O)OCC)CC2)c1	nt	nt	1%	nt	nt	1
Cc1ccc2nc3[nH]c(=O)[nH]c(=O)c3c(N)c2c1	nt	nt	0%	-1%[57 µM]	-21%	-4
CN(C(=O)CCN1C(=O)S/C(=C\c2ccccc2)C1=O)C1CCS(=O)(=O)C1 (centres undefined)	-3%	-9%	1%	18%	-18%	-2
COc1ccc(N2CCN(C(=O)c3cc4c(C)nc5ccccc5c4o3)CC2)cc1	7%	-7%	-10%	?	56µM*	6
COC(=O)c1ccccc1NC(=O)c1cc(CN2CCOCC2)on1	1%	-2%	nt	72%	-16%	nt
COc1ccc(OC)c(NC(=O)COC(=O)CCc2nc3ccccc3c(=O)[nH]2)c1	nt	-5%	-10%	27%	-8%	-6
S=C(Nc1ccc(Nc2ccccc2)cc1)Nc1ccccn1	16µM*	1%	-13%	?	20µM*	-12
SMILES	BAZ2B block	KAT2A inh	PLK1 PBD inh	HP1b binding inh	JMJD2A Tudor inh	PI5P4K alpha inh
Cc1cc(C)cc(OCC(=O)N(Cc2ccc(Cl)cc2)CC2CCCO2)c1 (centres undefined)	42%	-8%	nt	96%	51%	nt
Cc1ccc(CN2C(=O)[C@H]3Cc4c([nH]c5ccccc45)C(C)(C)N3C2=O)cc1	nt	nt	nt	40%	-29%	nt
CCN(c1ccc(NC(=O)COC(=O)c2ccc3ccccc3n2)cc1)C(C)C	35µM*	-6%	-11%	22µM*	25µM*	nt
COc1ccc(Nc2cc(C)c3cc(NC(=O)Cc4ccc(Cl)cc4)ccc3n2)cc1	0%	-12%	nt	15%	-19%	nt
Cc1ccc(-n2nc(CO)c(C(=O)NCCO)n2)cc1	0%	0%	nt	14%	-9%	nt
C/C(=N\O)C(=O)NCc1ccncc1	3%	0%	-15%	47%	-7%[11.4 µM]	1
Cn1c(/C(C#N)=C(\O)c2ccc([N+](=O)[O-])cc2)nc2ccccc21	nt	-3%	24µM*	27%	?	?
O=C(O)CN1C(=O)/C(=C\c2ccccc2OCc2ccc(Cl)cc2Cl)SC1=S	?	18µM*	27µM*	-13%	56µM*	-25
NC(=O)c1ccc(NC(=O)CSc2nnc(-c3ccncc3)n2Cc2ccco2)cc1	-13%	?	0%	10%	-15%	-8
CCOC(=O)c1cc(CC)sc1NC(=O)c1cc(OCC)c(OCC)c(OCC)c1	8%	1%	27µM*	41%	66%	nt
CCn1nc(NC(=O)c2cccs2)c2cc3ccccc3nc21	66%	-10%	7%	145%	108%	2
O=C(Nc1ccc(F)cc1)C(c1cc2ccccc2o1)N1CCN(c2ccncc2)CC1 (centres undefined)	nt	nt	1%	nt	nt	1
O=C1Nc2ccc(C(=O)O)c(O)c2C1=O	nt	nt	-5%	-1%	56µM*	?
O=C(CNC(=O)c1ccco1)Nc1ccc(F)cc1	-6%	1%	27µM*	-9%	-16%	-10
Cc1ccc(NC(=O)COC(=O)CNC(=O)c2cccs2)cc1S(=O)(=O)N1CCOCC1	nt	nt	3%	30%	-4%	7
CCC(C)NC(=O)C1c2ccccc2C(=O)N1Cc1cc(OC)ccc1OC (centres undefined)	11%	-3%	3%	8%	-19%	nt
Cc1cc(/C=C2\C(=N)N3N=C(CC(=O)N4CCOCC4)SC3=NC2=O)c(C)n1-c1ccccc1	-39%	?	-12%	21%	-29%	-3
O=C(NCC1CCCO1)c1cc(S(=O)(=O)N2CCCCC2)ccc1Cl (centres undefined)	56µM*	1%	-2%	35%	-8%	-4
COC(=O)c1ccc(CN(c2ccc(C)cc2)S(=O)(=O)c2ccc3c(c2)OCCO3)o1	6%	-12%	3µM*	-10%	-31%[11.4 µM]	?
COc1ccc(OC)c(CCNC(=O)c2sc3nc4n(c(=O)c3c2C)CCCC4)c1	7%	3%	nt	19%	-11%	nt
COc1ccc(C2C=C(c3ccccc3)Nc3nc(NC(C)=O)nn32)cc1 (centres undefined)	50µM*!	0%	nt	27%	-10%	nt

Source: PubChem (National Center for Advancing Translational Sciences (NCATS))
